# From PubChem BioAssay AID504706 (National Center for Advancing Translational Sciences (NCATS), 2011)
# About 200 (0.062%) of roughly 320,000 compounds were called active. Where a call stands in place of a potency, no number is given. Inconclusive results (about 6%) are left out. The call rests on the fitted dose curve; in most records, active means well fitted activation curve with a large enough effect; inconclusive means small, poorly fitted or top-dose-only effect; inactive means no such curve, though single readings can be large or run the other way. Only a selection was taken, and actives are over-represented in it overall.
# Assay: qHTS assay for re-activators of p53 using a Luc reporter; further: nearly all actives have a fitted effect of over 45% in size
# Conditions: H1299 p53-A138V BP100-luciferase reporter, luminescence, 24 h; series mostly up to 92.2 µM
# Text: The p53 tumor suppressor plays a key role in suppression of tumorigenesis and in human carcinogenesis. It is frequently found inactivated in human cancers, mainly by point mutation. These point mutations are found in a wide variety of human cancers and a majority of them affect the DNA binding domain of the protein. The point mutations either alter native p53 conformation or abolish DNA contact. Additionally, cancer cells with p53 mutations are more resistant to chemo-radiation therapies. In order to find activators to reactivate this important protein, a cell-based screen for p53-dependent luciferase-reporter expression was developed. A p53-null H1299 lung cancer cell line was stably co-transfected with a temperature sensitive p53 mutant, p53-A138V, and a p53-responsive BP100-luciferase reporter. This cell model has previously been characterized in a gene chip profiling experiment for p53 activation. By lowering the culture temperature from 37 deg C (mutant p53 conformation) to 32 deg C (w.t. p53 conformation), a 30-60 fold increase in activation of luciferase activity is observed. At assay temperate, 37 deg C, basal reporter expression is very low and after the addition of detection reagent, a luminescent read-out is carried out. NIH Chemical Genomics Center [NCGC] NIH Molecular Libraries Probe Production Centers Network [MLPCN] MLPCN Grant: DA031088-01A1 Assay Provider (PI): Yi Sung, University of Michigan at Ann Arbor
# 5ul of 1000 cells per well are dispensed in all wells except column 4, into white solid-bottom TC-treated Kalypsys plates. The cells are kept in Opti-MEM and supplemented with 10% FBS and dispensed using a Multidrop (Thermo). Then using the Kalypsys pin-tool, 23nl of compounds are pinned. The compounds are starting concentration at 10mM, with 1:5 dilution, 4 points, and the control compound nocodazole is pinned in column 1 at 25mM, 1:3 dilution, in duplicate, 25mM nocodazole is pinned in column 2. Please note, all concentrations are working concentrations. 5ul of 1pM purified luciferase enzyme is dispensed using the Kalypsys dispenser in column 4. Plates are incubated for 24 hrs at 37 deg C, 5% CO2, and 95% humidity. Then 4ul of the detection reagent Amplite (ABD Bioquest) is added using the Kalypsys dispenser. Plates are incubated for 10 min at ambient room temperature and are then read on the ViewLux (Perkin Elmer) using a clear filter for a luminescent read-out.
# Potency means the concentration at half of the fitted maximal effect.
row,SMILES,Potency
1,CCNC(=O)CSc1nc(-c2ccccc2)cs1,inactive
2,O=C(NC(=S)Nc1ccc(Br)cc1F)C1CCCCC1,inactive
3,Cc1cccc(-c2noc(CCC(=O)NC3CCCC3)n2)c1,inactive
4,CNC[C@@H]1Oc2c(NS(C)(=O)=O)cccc2C(=O)N([C@@H](C)CO)C[C@H]1C,inactive
5,CCOC(=O)[C@H]1[C@H]2COc3ccccc3[C@@H]2N2C(=O)CN(Cc3ccccc3)C(=O)[C@@]12C,inactive
6,CCCc1nc2ccccc2c(C(=O)OCC(=O)c2ccc3c(c2)NC(=O)CO3)c1CC,inactive
7,COc1ccc2nc3n(c(=O)c2c1)-c1ccc(Cl)cc1C(=O)NC3Cc1ccccc1 (configuration not stated),inactive
8,COC(=O)c1ccc(/C=C/c2c(-c3ccc(OC)cc3)sc3ccccc23)cc1,inactive
9,COc1ccc(CCOC2OC(CO)C(OC(=O)/C=C/c3ccc(O)c(OC)c3)C(O[C@H]3O[C@@H](C)[C@H](O)[C@@H](O)[C@H]3O)C2O)cc1O (some centres not stated),inactive
10,COCCN(CCOC)S(=O)(=O)NC[C@H]1O[C@@H](n2cnc3c(N)ncnc32)[C@H](O)[C@@H]1O,inactive
11,CCC(CO)Oc1cc(NCc2ccccc2)c2ncn(C3CCCC3)c2c1 (configuration not stated),inactive
12,Oc1ccc(Br)cc1/C=N/Nc1ccccn1,28.2 µM (active)
13,CCCCNc1c(-c2ccc(OC)c(Sc3ccc(OC)cc3)c2)nc2ccc(Cl)cn12,inactive
14,C=CC[C@@H](CC(=O)NCCO)C(=O)N[C@H](C)COC(=O)[C@@H](CC=C)CC(=O)OC(C)(C)C,inactive
15,O=C(CC1SC(N2CCOCC2)=NC1=O)Nc1ccccc1F (configuration not stated),inactive
16,COc1ccccc1-c1nnc2n1N=C(c1ccc(OC(F)F)c(OCC3CC3)c1)CS2,inactive
17,COc1ccc(CCNC(=O)COC(=O)c2ncc(Cl)c(Cl)c2Cl)cc1OC,inactive
18,CSc1ccc(/C=N/NC(=O)c2cccc(Cl)c2)cc1,10 µM (active)
19,COc1ccc(CNC(=O)C[C@H]2C[C@H](C(=O)N3CCOCC3)[C@@]3(CCC4CCCC4)c4[nH]c5ccc(Cl)cc5c4CCN3C2=O)cc1OC,inactive
20,C=CC1=C(C(=O)O)N2C(=O)[C@@H](NC(=O)/C(=N\OCC(=O)O)c3csc(N)n3)[C@H]2SC1,inactive
21,COc1ccc2[nH]c3c(c2c1)CCN1C(=O)C(CC(=O)NCCc2ccccn2)C[C@H](C(=O)N2CCOCC2)[C@@]31C (some centres not stated),inactive
22,COc1cccc(-c2sc3ccc(OC)cc3c2-c2ccc(OCCN3CCCCC3)cc2)c1,inactive
